Data published in the supplement of paper PMC6953052.
Whole data set: some 1,700 compounds, median “fraction of GFP-LC3-positive cells (≥5 vesicles/cell)” near 0.058, cut for the highest 2% near 0.59. For the sample, the highest values were picked, then their nearest neighbours and some compounds at random.

test system: CbCln3 +/+ GFP-LC3 cerebellar neuronal cells; assay: fraction of GFP-LC3-positive cells (≥5 vesicles/cell); higher = more autophagosome accumulation
Summary of the method: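 In 384-well plates at 2 × 10^3 cells per well, GFP-LC3-expressing wild-type or mutant CbCln3 cerebellar cells took ~50 nL of compound in DMSO by pin transfer, in duplicate, for 24 h at 33 °C. Staining with Hoechst 33342 and LysoTracker Red over the final 30 min preceded fixation in 3.2% PFA and imaging of three fields per well at 10×. CellProfiler then counted GFP-LC3 vesicles in each cell, and out-of-focus images were dropped before the fraction of cells with 5 or more vesicles was averaged over duplicates.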

Row | SMILES | fraction of GFP-LC3-positive cells
1 | N#Cc1c(-c2ccccc2)no[n+]1[O-] [Furoxan] | 0.597
2 | COc1cc(CNC(=O)CCCC/C=C/C(C)C)ccc1O [Capsaicin] | 0.0783
3 | Cc1cccc(Nc2ccncc2S(=O)(=O)NC(=O)NC(C)C)c1 [Torsemide] | 0.0886
4 | CC(/C=C/C(=O)NO)=C\[C@@H](C)C(=O)c1ccc(N(C)C)cc1 [trichostatin-A] | 0.799
5 | CN(C)N=Nc1[nH]cnc1C(N)=O [Dacarbazine] | 0.0174
6 | CC/C=C\C/C=C\C/C=C\C/C=C\C=C\C(O)CCCC(=O)O (racemic) | 0.07
7 | Cc1ccc(S(=O)(=O)N[C@@H](Cc2ccccc2)C(=O)CCl)cc1 | 0.315
8 | CCCCNC(=O)NS(=O)(=O)c1ccc(C)cc1 [Tolbutamide] | 0.0602
9 | Cc1ccc(S(=O)(=O)N[C@@H](Cc2ccccc2)C(=O)CCl)cc1 [Tosyl-Phe-CMK (TPCK)] | 0.744
10 | CCCCNC(=O)NS(=O)(=O)c1ccc(C)cc1 | 0.046
11 | O=C(O)c1ccccc1OP(=O)(O)O [Fosfosal] | 0.0551
12 | O[C@H]1[C@H]2c3cc4c(cc3CN3CCC(=C[C@@H]1O)[C@H]23)OCO4 [Lycorine] | 0.424
13 | CC(=O)CC(c1ccc([N+](=O)[O-])cc1)c1c(O)c2ccccc2oc1=O (stereo unspecified) [Acenocoumarol] | 0.0753
14 | CCCCC/C=C\C/C=C\C/C=C\C=C\C1CCCC(=O)O1 (racemic) [(±)5-HETE Lactone] | 0.0775
15 | CCCCNc1ccc(C(=O)OCCOCCOCCOCCOCCOCCOCCOCCOCCOC)cc1 [Benzonatate] | 0.0604
16 | CCCCCCCCCCCCCCCCOCC(CO)OC(C)=O (stereo unspecified) [1-Hexadecyl-2-O-acetyl-glycerol] | 0.076
17 | CCCCCCCCCCCCCCCCOCC(CO)OC(C)=O (stereo unspecified) | 0.0373
18 | CCN(CC)CCNC(=O)COc1ccc(OC)cc1.Cl [Mefexamide hydrochloride] | 0.0712
19 | CC1=C(/C=C/C(C)=C/C=C/C(C)=C/C(=O)O)C(C)(C)CCC1 | 0.0875

Row | SMILES | fraction of GFP-LC3-positive cells
20 | CC1=C(/C=C/C(C)=C/C=C/C(C)=C/C(=O)O)C(C)(C)CCC1 [Retinoic acid, all trans] | 0.0413
21 | O=C(CCCCC(=O)Nc1c(I)cc(I)c(C(=O)O)c1I)Nc1c(I)cc(I)c(C(=O)O)c1I [Iodipamide] | 0.064
22 | CCCCC[C@H](O)/C=C/[C@H]1C(=O)C[C@H](O)[C@@H]1C/C=C\CCCC(=O)O [Prostaglandin D2] | 0.0347
23 | CCCCC[C@H](O)/C=C/[C@H]1C(=O)C[C@H](O)[C@@H]1C/C=C\CCCC(=O)O | 0.0396
24 | Cc1ccc2c(c1)C(=O)C1(O)CCN(c3ccccc3)C1=N2 (stereo unspecified) [Blebbistatin] | 0.0372
25 | CC(=O)S[C@@H]1CC2=CC(=O)CC[C@]2(C)[C@H]2CC[C@@]3(C)[C@@H](CC[C@@]34CCC(=O)O4)[C@H]12 [Spironolactone] | 0.0439
26 | CCCCCCCC/C=C\C/C=C\C/C=C\CCCC(=O)O | 0.0292
27 | CCCCCCCC/C=C\C/C=C\C/C=C\CCCC(=O)O [Mead acid (20:3 n-9)] | 0.0545
28 | N/C(=N\C(=O)c1nc(Cl)c(N)nc1N)NCc1ccc(Cl)cc1Cl | 0.6
29 | N/C(=N\C(=O)c1nc(Cl)c(N)nc1N)NCc1ccccc1 | 0.0546
30 | Cl.N/C(=N\C(=O)c1nc(Cl)c(N)nc1N)NCc1ccccc1 [Benzamil hydrochloride] | 0.0345
31 | CC(N/C(=N\C#N)Nc1ccncc1)C(C)(C)C (stereo unspecified) [Pinacidil] | 0.0274
32 | CCN(CC)CCCCCCCCOC(=O)c1cc(OC)c(OC)c(OC)c1 | 0.0457
33 | CN1CCC(=C2c3ccccc3Sc3ccccc32)CC1.O=C(O)/C=C\C(=O)O [Pimethixene maleate] | 0.0718
34 | CNCCc1ccccn1.CS(=O)(=O)O.CS(=O)(=O)O [Betahistine mesylate] | 0.0666
35 | CN(C)CCN(Cc1ccc(Cl)cc1)c1ccccn1.Cl [Chloropyramine hydrochloride] | 0.056
36 | c1ccc(CN(CCN(Cc2ccccn2)Cc2ccccn2)Cc2ccccn2)nc1 | 0.755
37 | CC(C)(Sc1cc(C(C)(C)C)c(O)c(C(C)(C)C)c1)Sc1cc(C(C)(C)C)c(O)c(C(C)(C)C)c1 [Probucol] | 0.0472
38 | COc1cc2ccc(=O)oc2cc1O [Scopoletin] | 0.0458

Row | SMILES | fraction of GFP-LC3-positive cells
39 | CCOC(=O)Oc1c(OC)cc(C(=O)O[C@@H]2C[C@@H]3CN4CCc5c([nH]c6cc(OC)ccc56)[C@H]4C[C@@H]3[C@H](C(=O)OC)[C@H]2OC)cc1OC [Syrosingopine] | 0.251
40 | CCn1cc(C(=O)O)c(=O)c2cc(F)c(N3CCNCC3)nc21 [Enoxacin] | 0.045
41 | Cc1cc2ncc(-c3ccccc3)nc2cc1C | 0.0688
42 | O=C(O)CNC(=O)C(CS)Cc1ccccc1 (stereo unspecified) [Thiorphan] | 0.0564
43 | O=C(O)CNC(=O)C(CS)Cc1ccccc1 (stereo unspecified) | 0.0651
44 | COc1cccc2c1C(=O)c1c(O)c3c(c(O)c1C2=O)C[C@@](O)(C(C)=O)C[C@@H]3O[C@H]1C[C@H](N)[C@H](O)[C@H](C)O1.Cl [Daunorubicin hydrochloride] | 0.568
45 | COc1cccc2c1C(=O)c1c(O)c3c(c(O)c1C2=O)C[C@@](O)(C(=O)CO)C[C@@H]3O[C@H]1C[C@H](N)[C@H](O)[C@H](C)O1.Cl [doxorubicin] | 0.608
46 | COc1cccc2c1C(=O)c1c(O)c3c(c(O)c1C2=O)C[C@@](O)(C(=O)CO)C[C@@H]3O[C@H]1C[C@H](N)[C@H](O)[C@H](C)O1.Cl [Doxorubicin hydrochloride] | 0.482
47 | CC[N+](CC)(CC)CC(=O)Nc1c(C)cccc1C.[Br-] | 0.0348
48 | CC(C)N1CCN(c2ccc(OC[C@H]3CO[C@](Cn4cncn4)(c4ccc(Cl)cc4Cl)O3)cc2)CC1 [Terconazole] | 0.0686
49 | O=C(O)c1ccc2nc(-c3ccccc3)c(-c3ccccc3)nc2c1 | 0.0605
50 | c1ccc2c(Cc3c[nH]c4ccccc34)c[nH]c2c1 [Diindolylmethane] | 0.0761
51 | c1ccc2c(Cc3c[nH]c4ccccc34)c[nH]c2c1 | 0.0651
52 | Nc1nc(=O)c2c([nH]1)NCC(CNc1ccc(C(=O)N[C@@H](CCC(=O)[O-])C(=O)[O-])cc1)N2C=O.[Ca+2] (stereo partly specified) [Folinic acid calcium salt] | 0.0553
53 | CC[C@H]1[C@@H]2C=C[C@@H]3[C@H]4C/C=C\C(=O)NCCC[C@@H]5NC(=O)C(=C5O)C(=O)CC[C@@H]4C[C@@H]3[C@H]2C[C@H]1C [Ikarugamyin] | 0.69
54 | CC1=C(C(=O)O)N2C(=O)[C@@H](NC(=O)[C@H](N)c3ccccc3)[C@H]2SC1.O [Cephalexin monohydrate] | 0.0422
55 | OC[C@H]1NC[C@H](O)[C@@H](O)[C@@H]1O [deoxynorjrimycin(1)] | 0.0354
56 | O=C(O)c1cc(-c2ccc(F)cc2F)ccc1O [Diflunisal] | 0.0501
